Test results reported in PubChem BioAssay.
Activity calls are given as the source filed them.

Legend:
[1] = system: Plasmodium falciparum Sir2 (PF13_0152, Sir2A); experiment: Plasmodium falciparum Sir2A binding compounds – biochemical, small-molecule microarray, 635 nm fluorescence, primary screen (AID 1098); settings: fluorescence 635 nm, higher = more signal;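 note: score merges spot fluorescence intensity with its signal-to-noise ratio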
[2] = probe aDKK1 binding to arrayed compounds – biochemical, biotinylated probe, 635/667 nm fluorescence, primary screen (AID 1099); settings: small-molecule microarray, higher = more signal;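 note: score merges 667nm spot fluorescence with signal to noise across triplicate slides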
[3] = probe aCHRDL2 binding to arrayed compounds – biochemical, biotinylated probe, 635/667 nm fluorescence, primary screen (AID 1100); settings: small-molecule microarray, higher = more signal
[4] = change in splice reporter luminescence, either direction, cell-based, HEK293, spliceosome inhibition project, primary screen (AID 1101); settings: HEK293 splicing luciferase reporter, 24 h, higher = more signal, called active from +8 up or from −8 down;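 note: HEK293 cells carrying a splicing-competent luciferase reporter gene; test concentration not given here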
[5] = target: Fibroblast growth factor 10 (Homo sapiens) (UniProt O15520); experiment: compounds binding fibroblast growth factor 10 – biochemical, small-molecule microarray, 635 nm fluorescence, primary screen (AID 1102); settings: FGF10 binding, fluorescence 635 nm, higher = more signal
[6] = system: glycogen synthase kinase-3 (GSK3A per assay name; protocol says GSK3B); experiment: compounds binding glycogen synthase kinase-3 – biochemical, small-molecule microarray, 635 nm fluorescence, GSK3A, primary screen (AID 1103); settings: fluorescence 635 nm, higher = more signal; note: the record names both GSK3A and GSK3B
[7] = target: Epidermal growth factor receptor (Homo sapiens) (UniProt P00533); experiment: compounds binding epidermal growth factor receptor – biochemical, small-molecule microarray, 635 nm fluorescence, primary screen (AID 1104); settings: EGFR binding, higher = more signal;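 note: score merges 667 nm emission intensity with spot signal to noise over triplicate slides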
[8] = target: Follistatin-related protein 3 (Homo sapiens) (UniProt O95633); experiment: compounds binding follistatin-related protein 3 – biochemical, small-molecule microarray, 635 nm fluorescence, primary screen (AID 1105); settings: FSTL3 binding, higher = more signal;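 note: score merges emission near 667 nm and signal to noise per printed spot across three slides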
[9] = target: Dickkopf-related protein 1 (Homo sapiens) (UniProt O94907); experiment: small molecules binding DKK1 protein – biochemical, small-molecule microarray, 635 nm fluorescence scan, primary screen (AID 1106); settings: higher = more signal;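 note: score merges emission near 667 nm with signal to noise over three replicate slides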
[10] = system: Inhibin beta A chain (activin A); experiment: small molecules binding activin A – biochemical, small-molecule microarray, 635 nm fluorescence scan, primary screen (AID 1107); settings: INHBA, higher = more signal;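 note: mouse activin A protein probed at 4.33 µg/mL on printed slides; score merges bound-protein fluorescence near 667 nm with spot signal-to-noise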
[11] = system: Human papillomavirus type 1a protein E7 (residues 44-93); experiment: small molecules binding HPV E7 44-93 – biochemical, small-molecule microarray, residues 44-93, 635 nm fluorescence, primary screen (AID 1108); settings: fluorescence 635 nm, higher = more signal;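 note: E7 fragment applied at 1 µg/mL in TBST for 1 h at 4 C; score combines spot fluorescence with its signal to noise ratio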
[12] = hepatitis C replication reporter changes, two-sided – Huh7 cells, luciferase reporter, HCV replication inhibitor project, primary screen (AID 1109); settings: Huh7 HCV replicon luciferase reporter, 48 h; higher = more signal;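 note: huh7 hepatoma cells harbouring a luciferase neomycin HCV replicon reporter; luciferase luminescence as measure of HCV replicon replication; test concentration not given here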
[13] = target: Left-right determination factor 2 (Homo sapiens) (UniProt O00292); experiment: small molecules binding LEFTY2 protein – biochemical, small-molecule microarray, 635 nm fluorescence scan, primary screen (AID 1110); settings: higher = more signal
[14] = target: Calmodulin-1 (Homo sapiens) (UniProt P0DP23); experiment: small molecules binding calmodulin-1 with EGTA – biochemical, small-molecule microarray, Cy5-labelled CALM1, profiling panel (AID 1111); settings: Cy5-CALM1 binding fluorescence, higher = more signal;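 note: labelled calmodulin applied in Tris saline Tween buffer holding calcium plus EGTA and DTT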
[15] = target: Calmodulin-1 (Homo sapiens) (UniProt P0DP23); experiment: small molecules binding Ca-loaded calmodulin-1 – biochemical, small-molecule microarray, Cy5-labelled CALM1, plus calcium, artefact control for SMM control-protein annotation, profiling panel (AID 1112); settings: Cy5-CALM1 binding fluorescence, higher = more signal;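 note: score merges spot fluorescence with signal to noise from triplicate slides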
[16] = probe aWnt5a binding to arrayed compounds – biochemical, biotinylated probe, 635/667 nm fluorescence, primary screen (AID 1113); settings: small-molecule microarray, higher = more signal;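 note: score merges 667 nm fluorescence intensity with signal-to-noise per printed feature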
[17] = probe aShh binding to arrayed compounds – biochemical, biotinylated probe, 635/667 nm fluorescence, primary screen (AID 1114); settings: small-molecule microarray, higher = more signal;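 note: probe is biotin-labelled aShh protein from a stem cell growth factor screen; measures binding of labelled protein to compounds printed on the slide; score merges feature fluorescence at 667 nm with signal-to-noise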
[18] = probe aNog binding to arrayed compounds – biochemical, biotinylated probe, 635/667 nm fluorescence, primary screen (AID 1115); settings: small-molecule microarray, higher = more signal;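 note: probe is biotinylated aNog protein used at 0.15 µg/mL for 1 h at 4 C; z-score combines 667 nm fluorescence of each spot with its signal to noise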
[19] = target: Torsin-1A-interacting protein 1 (Homo sapiens) (UniProt Q5JTV8); experiment: compound microarray binding of lysate hLAP1 – cell lysate, small-molecule microarray, COS7 lysate, 635/667 nm fluorescence, primary screen (AID 1116); settings: 635 nm fluorescence, higher = more signal
[20] = target: Alpha-bungarotoxin (Bungarus multicinctus) (UniProt P60615); experiment: compounds binding labelled alpha-BTX control protein – biochemical, small-molecule microarray, Alexa647 label, 635/667 nm fluorescence, artefact control for SMM control protein annotation, profiling panel (AID 1117); settings: alpha-BTX-A647 binding fluorescence, higher = more signal
Chain of Alpha-bungarotoxin (Bungarus multicinctus) (P60615 whole entry, looked up): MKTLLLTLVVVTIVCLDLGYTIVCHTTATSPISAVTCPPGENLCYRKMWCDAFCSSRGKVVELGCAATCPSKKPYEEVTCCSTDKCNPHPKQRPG

Chain of Epidermal growth factor receptor (Homo sapiens) (P00533 whole entry, looked up): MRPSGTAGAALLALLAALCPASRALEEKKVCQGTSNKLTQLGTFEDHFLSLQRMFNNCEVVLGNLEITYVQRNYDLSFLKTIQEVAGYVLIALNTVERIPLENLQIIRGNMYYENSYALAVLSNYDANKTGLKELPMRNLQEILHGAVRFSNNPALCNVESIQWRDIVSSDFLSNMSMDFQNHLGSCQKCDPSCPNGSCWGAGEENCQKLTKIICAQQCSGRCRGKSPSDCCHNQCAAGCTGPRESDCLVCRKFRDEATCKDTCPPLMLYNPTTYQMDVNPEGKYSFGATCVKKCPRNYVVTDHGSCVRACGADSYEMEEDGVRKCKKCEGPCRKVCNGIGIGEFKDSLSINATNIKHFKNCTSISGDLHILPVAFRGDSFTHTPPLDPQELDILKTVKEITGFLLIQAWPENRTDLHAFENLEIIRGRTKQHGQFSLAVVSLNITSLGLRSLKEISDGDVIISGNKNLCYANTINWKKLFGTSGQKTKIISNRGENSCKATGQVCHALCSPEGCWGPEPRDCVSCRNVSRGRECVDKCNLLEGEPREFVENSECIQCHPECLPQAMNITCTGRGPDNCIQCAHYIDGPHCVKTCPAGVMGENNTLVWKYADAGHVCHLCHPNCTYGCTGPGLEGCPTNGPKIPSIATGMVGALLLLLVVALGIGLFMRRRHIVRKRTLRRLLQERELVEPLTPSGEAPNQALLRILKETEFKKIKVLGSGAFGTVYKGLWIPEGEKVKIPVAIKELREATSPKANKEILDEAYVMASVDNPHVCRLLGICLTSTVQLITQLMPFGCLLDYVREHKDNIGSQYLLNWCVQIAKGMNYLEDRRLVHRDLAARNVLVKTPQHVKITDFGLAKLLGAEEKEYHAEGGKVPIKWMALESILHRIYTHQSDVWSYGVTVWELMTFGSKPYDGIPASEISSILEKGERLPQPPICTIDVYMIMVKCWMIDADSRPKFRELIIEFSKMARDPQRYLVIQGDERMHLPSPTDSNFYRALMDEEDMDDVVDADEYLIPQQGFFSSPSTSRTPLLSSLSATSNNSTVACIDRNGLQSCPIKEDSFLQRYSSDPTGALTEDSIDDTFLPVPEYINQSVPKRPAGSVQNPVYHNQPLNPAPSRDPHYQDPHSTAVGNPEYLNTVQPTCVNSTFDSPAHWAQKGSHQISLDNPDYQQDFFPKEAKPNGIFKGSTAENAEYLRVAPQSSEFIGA
Chain of Follistatin-related protein 3 (Homo sapiens) (O95633 whole entry, looked up): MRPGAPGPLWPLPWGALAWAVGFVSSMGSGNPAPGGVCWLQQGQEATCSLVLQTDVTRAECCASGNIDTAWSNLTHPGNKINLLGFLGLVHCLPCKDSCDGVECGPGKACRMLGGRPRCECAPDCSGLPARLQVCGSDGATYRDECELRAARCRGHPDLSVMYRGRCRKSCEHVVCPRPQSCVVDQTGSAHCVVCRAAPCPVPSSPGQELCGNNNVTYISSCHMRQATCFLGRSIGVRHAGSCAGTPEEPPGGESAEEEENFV
Chain of Torsin-1A-interacting protein 1 (Homo sapiens) (Q5JTV8 whole entry, looked up): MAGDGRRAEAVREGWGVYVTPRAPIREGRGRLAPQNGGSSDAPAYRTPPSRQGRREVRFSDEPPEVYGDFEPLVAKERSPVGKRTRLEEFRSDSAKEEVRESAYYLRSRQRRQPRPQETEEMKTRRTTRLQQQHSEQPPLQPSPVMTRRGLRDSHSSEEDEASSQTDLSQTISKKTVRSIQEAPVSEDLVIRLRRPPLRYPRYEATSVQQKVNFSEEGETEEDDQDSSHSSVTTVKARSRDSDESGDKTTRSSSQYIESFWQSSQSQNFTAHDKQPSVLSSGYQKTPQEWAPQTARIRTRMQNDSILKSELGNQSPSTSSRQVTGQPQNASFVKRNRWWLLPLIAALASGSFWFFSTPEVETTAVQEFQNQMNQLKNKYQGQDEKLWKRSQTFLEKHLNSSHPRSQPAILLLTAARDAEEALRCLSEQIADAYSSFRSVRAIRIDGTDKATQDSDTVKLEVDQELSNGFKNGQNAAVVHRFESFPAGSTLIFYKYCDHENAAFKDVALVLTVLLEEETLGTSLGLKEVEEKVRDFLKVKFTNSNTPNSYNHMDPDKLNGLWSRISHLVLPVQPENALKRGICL
Chain of Dickkopf-related protein 1 (Homo sapiens) (O94907 whole entry, looked up): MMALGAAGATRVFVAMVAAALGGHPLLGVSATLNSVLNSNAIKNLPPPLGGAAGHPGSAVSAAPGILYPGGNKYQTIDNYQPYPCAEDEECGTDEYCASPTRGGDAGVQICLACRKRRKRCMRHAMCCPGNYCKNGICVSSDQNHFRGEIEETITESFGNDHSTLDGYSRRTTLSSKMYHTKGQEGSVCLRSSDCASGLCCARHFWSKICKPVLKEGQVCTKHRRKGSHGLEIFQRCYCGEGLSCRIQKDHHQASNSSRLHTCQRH
Chain of Left-right determination factor 2 (Homo sapiens) (O00292 whole entry, looked up): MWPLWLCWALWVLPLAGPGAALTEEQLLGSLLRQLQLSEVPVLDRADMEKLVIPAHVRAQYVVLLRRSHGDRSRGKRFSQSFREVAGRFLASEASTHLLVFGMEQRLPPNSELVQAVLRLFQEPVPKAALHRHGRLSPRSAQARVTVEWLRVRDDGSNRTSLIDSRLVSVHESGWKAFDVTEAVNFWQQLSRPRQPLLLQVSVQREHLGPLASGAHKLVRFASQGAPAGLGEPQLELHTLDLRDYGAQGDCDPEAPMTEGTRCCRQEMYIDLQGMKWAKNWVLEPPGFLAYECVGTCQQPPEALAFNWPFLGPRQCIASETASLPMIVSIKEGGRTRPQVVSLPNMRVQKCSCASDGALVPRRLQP
Chain of Fibroblast growth factor 10 (Homo sapiens) (O15520 whole entry, looked up): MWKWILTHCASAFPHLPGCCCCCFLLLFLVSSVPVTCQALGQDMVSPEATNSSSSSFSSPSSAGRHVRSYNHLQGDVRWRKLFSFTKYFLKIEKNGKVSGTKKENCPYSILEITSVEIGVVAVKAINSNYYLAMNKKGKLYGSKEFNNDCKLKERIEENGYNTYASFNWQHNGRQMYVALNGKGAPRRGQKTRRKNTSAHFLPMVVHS

Structure (SMILES) | composite z-score [1] | composite z-score [2] | composite z-score [3] | z-score [4] | composite z-score [5] | composite z-score [6] | composite z-score [7] | composite z-score [8] | composite z-score [9] | composite z-score [10] | composite z-score [11] | z-score [12] | composite z-score [13] | composite z-score [14] | composite z-score [15] | composite z-score [16] | composite z-score [17] | composite z-score [18] | composite z-score [19] | composite z-score [20]
O=C1C2C=CC(C(O)c3ccccc3)N(Nc3ccccc3F)C2C(=O)N1c1ccccc1 (stereo not given) | 0.797 | -0.168 | 0.24 | -0.245 (inactive) | 0.311 | -0.178 | 0.223 | 0.341 | 0.0646 | 0.626 | 0.188 | -0.384 | -0.0935 | 0.0824 | -0.537 | -0.15 | -0.0626 | -0.341 | 0.178 | 0.204
C=CCC(OC(C)=O)[C@@H]1[C@@H](N(Cc2cccc3ccccc23)C(=O)Cc2ccc(F)cc2)c2cc(OCCCO)ccc2N1C(=O)c1ccc2ccccc2n1 (stereo not given in full) | 0.12 | 0.195 | 0.429 | 0.866 (inactive) | -0.0905 | -0.329 | -0.06 | -0.159 | -0.305 | 1.36 | -0.829 | -0.562 | 0.226 | 0.304 | 0.398 | -0.18 | -0.123 | -0.432 | 0.0149 | 0.411
COCCOC(=O)N1C(=O)[C@@]2(c3ccccc31)[C@H](C(=O)N1CCN(c3ncccn3)CC1)[C@H]1C(=O)O[C@H](c3ccccc3)[C@H](c3ccccc3)N1[C@@H]2c1ccc(O)cc1 | 1.59 | 0.184 | 0.573 | 0.554 (inactive) | 0.745 | 0.53 | 0.0611 | -0.11 | 0.278 | -0.66 | 0.97 | -1.57 | 0.256 | 0.949 | 0.166 | -0.0735 | 0.191 | 0.893 | 0.482 | 1.72
COc1ccc(CCN2C(=O)[C@@]3(Cc4ccccc42)c2ccccc2C(=O)N(Cc2ccccc2OC)[C@H]3c2ccc(CO)cc2)cc1 | 0.9 | 0.533 | 0.406 | -0.942 (inactive) | -0.783 | -0.49 | -0.951 | -1.14 | -1.33 | 0.359 | -0.131 | -0.601 | -1.03 | 0.0678 | 0.466 | -0.1 | -0.155 | 0.898 | -0.119 | -0.749
C=CCN1Cc2ccccc2[C@H]2OC(c3ccc(OCCCO)cc3)=N[C@@]2(CC=C)C1=O | 0.911 | 0.406 | 1.09 | -0.308 (inactive) | 1.4 | 1.28 | 0.901 | 1.42 | 1.67 | 1.39 | 1.46 | -1.74 | 0.725 | 3.19 | 1.43 | -0.0478 | 0.14 | -0.44 | -0.0689 | 1.36
